A selection: hits, their analogues and other compounds. The true share with any hit is near 9.4%.
Pf growth 48h: inhibits P. falciparum growth in the first generation, 48 h; P. falciparum luciferase growth in erythrocytes, 48 h; Potency, µM (top dose mostly 28.7 µM), hits mostly inhibitors; hit rate 5.9% among 310,000; AID 504832
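Luciferase-expressing P. falciparum in infected erythrocytes (2% hematocrit, 0.1% parasitemia final) in RPMI 1640/0.5% Albumax were exposed to compound for 48 hours at 37 C, 5% CO2; growth read as luminescence.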
Pf growth 96h: inhibits malaria parasite growth, 96 h | hit rate 6.9% among 320,000 | P. falciparum luciferase reporter growth, 96 h | Potency, µM (doses to about 28.7 µM), most hits filed as inhibitors
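Readout is luminescence from an integrated firefly luciferase in P. falciparum. Red cells, 2% hematocrit and 0.05% parasitemia final, were cultured with compound through two parasite generations (96 hours) at 37 C, 5% CO2.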
SARS PLP yeast: SARS-CoV PLP inhibition in yeast. hit rate 0.19% among 330,000. Potency, µM (top dose mostly 32.9 µM), actives largely listed as activators. S. cerevisiae expressing SARS-CoV PLpro, growth rescue; calls by dose curve; also: nearly all actives have a fitted effect of over 55% in size
AMA1-RON2 inh: inhibitors of Plasmodium falciparum AMA1-RON2 interaction; hit rate 0.2% among 360,000; Potency, µM (top dose mostly 58.2 µM), actives largely listed as inhibitors; AlphaScreen AMA1-biotinylated RON2 peptide binding; also: nearly all actives have a fitted effect of over 45% in size
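AMA1 (3D7) with his tag at 25 nM final met compounds first, then biotinylated RON2 peptide at 25 nM; detection used donor plus acceptor beads, 10 µg/mL apiece, read by AlphaScreen after 30 min at room temperature.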
Large screens that a line does not name were inactive. Unless noted, calls follow the shape of the dose curve; as a rule, active = well fitted curve in the direction sought with a large enough effect; inconclusive = small, poorly fitted or top-dose-only effect, or another doubt; inactive = no such curve, though single readings can be large; an effect the other way counts as inactive or inconclusive.

COc1ccc2nc(Nc3nc(CSc4nc5ccccc5[nH]4)cc(=O)[nH]3)nc(C)c2c1	Pf growth 48h inconclusive, Pf growth 96h 10µM
CCN(CC)c1ccc(C2NC(=O)NC(C)=C2C(=O)Nc2ccccc2)cc1 (stereo unspecified)	Pf growth 96h 2.6µM (no result: Pf growth 48h)
CCOC(=O)c1ccc(N2C(=O)CC(N(Cc3ccc4c(c3)OCO4)C(=O)Nc3ccccc3)C2=O)cc1 (stereo unspecified)	Pf growth 96h 9.3µM (no result: Pf growth 48h)
COCCOc1cc2ncnc(N3CCC(C(=O)O)CC3)c2cc1OCCOC	none
CCOC(=O)C1=C(C)NC(=S)NC1c1ccc(-c2ccc(Cl)cc2)o1 (stereo unspecified)	Pf growth 48h inconclusive, Pf growth 96h 7.4µM
COc1ccc(C2CC(c3ccc(OC)cc3O)=NN2C(=O)c2ccccc2)cc1 (stereo unspecified)	Pf growth 96h inconclusive
C/C(=N/NS(=O)(=O)c1ccc(Cl)cc1)c1cccc(NC(=O)c2ccncc2)c1	Pf growth 48h inconclusive
COc1cc(C#Cc2c(-c3cncn3C)n(C)c3ccc(-c4cnc(OC)nc4)cc23)cc(OC)c1	Pf growth 48h inconclusive, Pf growth 96h 2.6µM
CCOc1cccc(-c2c(C(=O)N/N=C/c3ccc(C)s3)nnn2-c2nonc2N)c1	Pf growth 48h inconclusive, Pf growth 96h 15µM
Cc1cc(C2CCCCC2)n(O)c(=O)c1	Pf growth 48h 0.74µM, Pf growth 96h 0.47µM (no result: SARS PLP yeast)
COc1ccc(OC)c(N(CC(=O)N2CCC(C)CC2)S(=O)(=O)c2ccc(OC)c(OC)c2)c1	Pf growth 48h inconclusive, Pf growth 96h 2.6µM
S=C(NCCC(c1ccccc1)c1ccccc1)Nc1cccc(Cl)c1	none
CC1=NN(c2cccc(C(=O)O)c2)C(=O)/C1=C\C=C\c1ccco1	none
CCN(CC)CCn1c(=S)[nH]c2ccc(Cl)cc2c1=O	Pf growth 48h 12µM
CCC(C)C(NC(=O)c1ccccc1NC(=O)c1ccco1)C(=O)NC1CCCCC1 (stereo unspecified)	Pf growth 48h 9.3µM
CCCCCNC(=O)C(c1ccc(-c2ccccc2)cc1)n1c(=O)c(-c2ccccc2)nc2ccccc21 (stereo unspecified)	none (no result: Pf growth 48h, Pf growth 96h, SARS PLP yeast)
CCOC(=O)N1CCN(C(=O)CN2C(=O)NC(C)(c3ccc4ccccc4c3)C2=O)CC1 (stereo unspecified)	Pf growth 48h 11.7µM, Pf growth 96h inconclusive
CN(CCNC(=O)c1cccc(N2CCCC2=O)c1)Cc1ccccc1	none (no result: Pf growth 48h)
CCOc1cc(C(=O)NCC2CCCO2)cc(OCC)c1OCC (stereo unspecified)	none (no result: Pf growth 96h)
CC(C)c1ccc(CNc2ccc3c(c2)ncn3C)cc1	none
CCCNC(=O)C1(C)CCCN(Cc2cc(-c3ccccc3)nn2C)C1 (stereo unspecified)	none (no result: Pf growth 48h, Pf growth 96h, SARS PLP yeast)
Cn1cc(S(=O)(=O)N2CCOCC2)cc1C(=O)Nc1ccc(Cl)cc1	Pf growth 96h 7.4µM
CC(=O)Nc1ccc(NC(=O)c2c(C)noc2C)cc1	Pf growth 48h 4.7µM, Pf growth 96h inconclusive
O=C1N=C(N2CCOCC2)S/C1=C\c1ccc(-c2ccccc2Cl)o1	Pf growth 96h inconclusive
CC1CCC(C(C)C)C(OCC(O)CN2CCCC(C)C2)C1 (stereo unspecified)	Pf growth 48h inconclusive, Pf growth 96h 13.1µM
CCOC(=O)c1sc(NC(=O)c2ccccc2C(=O)O)c(C(=O)OCC)c1C	Pf growth 48h inconclusive, Pf growth 96h inconclusive
CN(C)c1ccc(C(CNC(=O)COc2ccc(Cl)cc2)N2CCCC2)cc1 (stereo unspecified)	Pf growth 96h 6.6µM
Cc1ccc(C(=O)CSc2ccc(-c3ccncc3)nn2)cc1	none
COc1ccccc1-c1sc2ccccc2c1-c1ccccc1OC	Pf growth 48h 13µM, Pf growth 96h 2.6µM
COc1ccc(Nc2nnc(SCC(=O)/C=C3/N(C)c4ccccc4C3(C)C)s2)cc1	Pf growth 48h 9.3µM, Pf growth 96h 7.4µM
CC(OC(=O)C(C)Oc1ccccc1)C(=O)Nc1ccc(S(=O)(=O)N2CCCCC2)cc1 (stereo unspecified)	Pf growth 96h inconclusive
COC(=O)c1ccc(NC(=O)CN(C)Cc2cccc(F)c2)cc1	Pf growth 96h inconclusive
Cc1ccc2c(Br)cc(Br)c(O)c2n1	Pf growth 48h 12µM, Pf growth 96h 6.75µM (no result: SARS PLP yeast, AMA1-RON2 inh)

Source: PubChem (National Center for Advancing Translational Sciences (NCATS))
